Source: PubChem
Only some compounds are listed: those with a hit (about 3.4% of all), similar ones and a draw of the others.
ERa SRC1 pot: enhancers of ERα–SRC-1 coactivator binding, primary screen, biochemical, TR-FRET, ERα LBD, low estradiol; 1.3% of 86,000 active; Estrogen receptor (Homo sapiens), P03372; TR-FRET ERalpha-LBD/SRC-Cy5 coactivator binding, 2 h; 100 = basal binding, no effect; coactivator binding (% of control), % at 25.6 µM; in the data active = activity above about 200%;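 also: binding measured in presence of low estradiol as agonist stimulus; 0% = peptide alone without receptor and 100% = receptor with peptide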
ERb SRC1 inh: inhibitors of ERβ-SRC1 coactivator interaction, primary screen, biochemical, TR-FRET, ERβ LBD, SRC-1 peptide. AID 633, 2007. Estrogen receptor beta (Homo sapiens), Q92731. TR-FRET ER-beta LBD / SRC1-Cy5 peptide binding; receptor agonist-loaded with 1 µM estradiol. inhibition, % at 25.6 µM. 1.3% of 86,000 active;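 active = compounds whose percent inhibition of the receptor-coactivator binding signal exceeds about 50% in the single-dose screen, limit read from the data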;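 also: 0% = receptor plus peptide wells without compound and 100% = peptide-only wells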
Target sequence (Q92731 whole entry, looked up, the tested form may be a part): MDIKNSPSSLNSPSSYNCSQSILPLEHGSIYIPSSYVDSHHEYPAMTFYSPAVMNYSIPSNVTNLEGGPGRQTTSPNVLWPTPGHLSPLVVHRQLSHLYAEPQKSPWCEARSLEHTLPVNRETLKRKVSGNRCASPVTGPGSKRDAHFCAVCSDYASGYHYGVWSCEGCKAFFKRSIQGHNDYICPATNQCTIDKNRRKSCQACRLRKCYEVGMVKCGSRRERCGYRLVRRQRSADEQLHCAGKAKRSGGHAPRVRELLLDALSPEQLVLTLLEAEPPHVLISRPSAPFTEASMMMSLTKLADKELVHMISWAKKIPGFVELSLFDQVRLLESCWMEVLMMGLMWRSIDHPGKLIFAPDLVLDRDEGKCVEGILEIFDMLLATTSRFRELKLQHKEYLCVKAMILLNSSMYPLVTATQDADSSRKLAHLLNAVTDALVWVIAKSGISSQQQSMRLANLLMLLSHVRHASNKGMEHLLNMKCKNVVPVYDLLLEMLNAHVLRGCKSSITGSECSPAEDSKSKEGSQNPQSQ
LYP act: LYP phosphatase activators, primary screen, biochemical, DiFMUP fluorescence, 2 µM | activation, % at 2 µM | recombinant LYP; 0 = plate median, 100 = signal doubled | Tyrosine-protein phosphatase non-receptor type 22 (Homo sapiens), Q9Y2R2 | 0.11% of 96,000 active;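 active = activation at 2 µM above a set limit, the mean plus 5 SD, cut at about 37% in these data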
LYP inh 2: PTPN22 phosphatase inhibitors, primary screen, biochemical, DiFMUP fluorescence, 2 µM | Tyrosine-protein phosphatase non-receptor type 22 (Homo sapiens), Q9Y2R2 | recombinant LYP catalytic domain | inhibition, % at 2 µM | 0.21% of 96,000 active;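 active = inhibition at 2 µM at or above a set limit, the screen mean plus 3 SD, cut at about 24% in these data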;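 also: 0% = DMSO with enzyme and 100% = enzyme fully blocked by orthovanadate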
FAK inh: FAK kinase inhibitors, primary screen, biochemical; AID 727, 2007; biochemical FAK kinase activity assay; 0.84% of 97,000 active; inhibition, %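 (tested at 7 µM)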;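 also: 0% = DMSO and 100% = reference compound high control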
ERa SRC1 inh: ERα–SRC-1 coactivator interaction inhibitors, primary screen, biochemical, TR-FRET, ERα LBD, estradiol-bound | Estrogen receptor (Homo sapiens), P03372 | TR-FRET ER-alpha LBD / SRC-1 peptide | inhibition, % at 25.6 µM | 1.7% of 86,000 active; in the data active = inhibition above about 50%;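 also: 0% = receptor plus peptide control and 100% = peptide only without receptor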
FAK inh confirm: FAK kinase inhibitors, retest, confirmation, biochemical; shares compounds with FAK inh; FAK kinase biochemical inhibition assay; inhibition, % at 7 µM; 28% of 750 active
* marks the source's active call; other numbers are inactive results; nt = not tested or not shown; [ ] = another dose, or the depositor's remark. Rule as the data show it, unless noted: active = inhibition above about 19%; inactive = the rest.

SMILES | ERa SRC1 pot | ERb SRC1 inh | LYP act | LYP inh 2 | FAK inh | ERa SRC1 inh | FAK inh confirm
Cc1ccc(NC(=O)CCC(=O)OCC(=O)c2ccc(Oc3ccc([N+](=O)[O-])cc3)cc2)c(C)c1 | nt | nt | -3.4 | 7.9 | 1.5 | nt | nt
Cc1cc(C)c(S(=O)(=O)c2ccccc2C)c(OCC(C)(C)C)n1 | nt | nt | -5.4 | 9.6 | 0.6 | nt | nt
CCOc1ccc2[nH]c(=O)c(CN(Cc3nnnn3Cc3ccco3)C3CCCCC3)cc2c1 | 75.9 | 24.3 | -12.0 | 10.0 | 38.6* | 33.9 | 0.0
Cc1ccc(C(C2C(=O)CC(C)(C)CC2=O)C2C(=O)CC(C)(C)CC2=O)s1 | nt | nt | -0.8 | 4.1 | 22.4* | nt | -0.3
O=C(Cc1cccs1)Nc1ccc(S(=O)(=O)N2CCCCC2)cc1 | 18.2 | 83.5* | -14.2 | 17.1 | 22.8* | 96.2*[fluorescence artefact?] | 9.0
O=C(c1ccco1)[C@@H]1[C@@H]2C(=O)N(c3ccc(F)cc3)C(=O)[C@@H]2C2c3ccccc3C=CN21 (some centres not stated) | 79.5 | 36.0 | -1.2 | 0.7 | 34.6* | 55.3*[fluorescence artefact?] | 6.7
O=C(Nc1ccc(Oc2cccnc2)cc1)c1ccccc1F | nt | nt | 6.8 | -3.8 | 2.9 | nt | nt
CCc1ccc2nc3n[nH]c(N)c3cc2c1 | nt | nt | 14.1 | -9.7 | 40.4* | nt | 19.6*
Cc1cc([N+](=O)[O-])ccc1NCc1ccccc1 | nt | nt | -6.0 | 7.9 | 3.7 | nt | nt
C=CCn1c(SCC(=O)c2ccc(OC)cc2)nnc1C(C)NC(=O)c1cccs1 (configuration not stated) | 102.2 | -13.3 | 7.4 | -8.9 | 1.0 | 7.3 | nt
O=C(CNC(=O)c1ccc([N+](=O)[O-])cc1)N/N=C\c1ccc(OC(=O)c2ccccc2)cc1 | nt | nt | -4.8 | 3.5 | 24.9* | nt | 11.2
Cc1ccccc1-c1ccc(Nc2ccc(N3CCOCC3)cc2)nn1 | 7.0 | 80.1*[fluorescence artefact?] | -17.0 | 14.3 | 31.0* | 98.7*[fluorescence artefact?] | 32.9*
CN1C(=O)/C(=C/c2ccccc2OCc2ccccc2F)NC1=S | nt | nt | 9.0 | -5.3 | 21.1* | nt | 3.1
CCOC(=O)c1cc2sc(C)cc2n1CC(=O)N(CC)CC | 97.0 | -22.7 | 0.6 | -0.7 | 30.5* | -8.4 | -0.3
CCC1=NNc2cccc3c(OC)ccc1c23 | -2.3 | 100.5*[fluorescence artefact?] | -20.3 | 22.3 | 81.8* | 99.1*[fluorescence artefact?] | 26.3*
COc1ccc(COc2ccsc2C(=O)Nc2ccc(Cl)c(Cl)c2)cc1 | nt | nt | -5.5 | 7.8 | 25.5* | nt | 6.5
CN1CCN(S(=O)(=O)c2ccc(N(C)CC(=O)Nc3ccc(F)cc3)nc2)CC1 | 162.1 | 7.8 | -2.0 | 0.5 | -3.8 | -6.1 | nt
CC(NC(=O)c1ccnc(C(C)(C)C)c1)c1ccccc1 (configuration not stated) | 97.8 | -8.2 | 1.4 | -1.8 | 1.5 | -11.4 | nt
O=C1c2ccccc2C(=O)c2c(NCc3cccnc3)cccc21 | nt | nt | -1.1 | 6.0 | 27.7* | nt | 11.2
CC(=O)[C@H]1[C@@H]2C(=O)N(c3cccc(Cl)c3)C(=O)[C@@H]2[C@H]2c3ccccc3C=CN21 | 61.7 | 30.9 | -12.0 | 9.9 | 22.9* | 19.0 | 5.5
CCCCCCCC(=O)Nc1ccc(C(=O)N/N=C/c2cccc([N+](=O)[O-])c2)cc1 | nt | nt | -2.8 | 7.9 | 33.6* | nt | 16.9
c1ccc(NCc2cccnc2)cc1 | 96.4 | -10.8 | -6.3 | 9.0 | -0.5 | -1.6 | nt
CCCn1c(SCC(=O)NCCc2ccccc2)nnc1-c1ccco1 | 116.5 | -7.4 | -5.7 | 6.6 | 0.1 | -8.1 | nt
CCOc1ccc(S(=O)(=O)Nc2ccccc2SC)c2cccnc12 | 89.8 | 20.2 | 0.4 | -2.0 | 20.1* | 10.9 | 11.4
